# Bioassay records deposited in PubChem by National Center for Advancing Translational Sciences (NCATS).
# Sfp PPTase inh – blocks B. subtilis Sfp PPTase activity | Q9F4F7 | Biochemical Sfp PPTase activity, qHTS | Potency, µM, for inactives: largest response in the series, negative = inhibition, usual class: inhibitors | 3.5% of 310,000 active;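 note: the enzyme is Sfp with the accession as filed and its product quenches rhodamine fluorescence; 0% = enzyme reaction without inhibitor and -100% = no enzyme wells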
#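 Step 1, compound plus 15 nM Sfp-PPTase, 15 min, room temperature. Step 2, add rhodamine-CoA (5 uM) and BHQ-2-YbbR (12.5 uM). Step 3, read 525/598 nm fluorescence at 0 and 30 min.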
# PLK1 PBD inh – blocks phosphopeptide binding to human PLK1 polo-box domain. 2.8% of 360,000 active. Potency, µM, for inactives: max response, negative = inhibition, most hits filed as inhibitors. Plk1 PBD binding of FITC phosphopeptide, fluorescence polarization; note: series mostly up to about 57 µM; nearly all actives have a fitted effect of over 65% in size
# RORg inh – blocks mouse ROR gamma transcriptional activity | P51450 | Drosophila S2 Gal4-RORgamma UAS-luciferase reporter, 20 h | Potency, µM (highest dose often 53.6 µM), inactives show at the top dose activity change, negative = inhibition, usual class: inhibitors | 5.4% of 310,000 active; note: nearly all actives have a fitted effect of over 60% in size
#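 Stably transfected Drosophila Schneider cells are the test system, with ROR gamma fused to Gal4 and luciferase under UAS control; luminescence is read after 20 hr of 700 uM copper sulfate induction at ambient temperature.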
# VP16 counter – Gal4-VP16 reporter inhibition counter-screen; Drosophila S2 Gal4-VP16 UAS-luciferase, luminescence, 20 h; Potency, µM (doses to about 53.6 µM), for the others: at the top dose activity, negative = inhibition, most hits filed as inhibitors; 3.5% of 310,000 active;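 note: Gal4-VP16 expression switched on by copper sulfate through the metallothionein promoter; nearly all actives have a fitted effect of over 50% in size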
# ALDH1A1 block – inhibitors of human aldehyde dehydrogenase 1A1. P00352. Purified ALDH1A1, NADH fluorescence, propionaldehyde substrate. Potency, µM (series often up to 75.3 µM), for the others: at the highest dose activity, negative = inhibition, usual class: inhibitors. 7.3% of 220,000 active. AID 1030; active = well fitted inhibition curve with a large enough effect, not every such curve was filed as active; inconclusive = small, poorly fitted or top-dose-only effect, or another doubt; inactive = no such curve, though single readings can be large or run the other way;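 note: plate controls were no enzyme wells and a reference inhibitor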
# Target sequence (P00352 whole entry, looked up): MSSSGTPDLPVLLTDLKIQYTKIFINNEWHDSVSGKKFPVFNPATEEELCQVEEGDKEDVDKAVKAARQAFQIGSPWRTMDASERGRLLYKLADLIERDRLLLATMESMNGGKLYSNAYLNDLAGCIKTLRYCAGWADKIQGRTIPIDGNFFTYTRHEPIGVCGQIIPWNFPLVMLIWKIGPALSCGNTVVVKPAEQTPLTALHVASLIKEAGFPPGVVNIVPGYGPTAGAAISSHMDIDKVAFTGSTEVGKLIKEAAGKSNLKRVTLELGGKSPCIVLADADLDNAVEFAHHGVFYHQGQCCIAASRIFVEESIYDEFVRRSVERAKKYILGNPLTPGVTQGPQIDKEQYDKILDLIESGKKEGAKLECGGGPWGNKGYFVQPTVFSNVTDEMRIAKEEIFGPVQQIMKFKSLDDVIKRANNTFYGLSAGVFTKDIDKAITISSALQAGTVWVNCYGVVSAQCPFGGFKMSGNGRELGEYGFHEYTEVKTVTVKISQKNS
# * = called active by the depositor; ? = inconclusive; / = no result shown; [ ] = another dose, or the depositor's remark. In the library only some 12% were active in any assay of this set; here they are far more common. Unless noted, calls come from the whole dose curve; as a rule, active = well fitted curve in the direction sought with a large enough effect; inconclusive = small, poorly fitted or top-dose-only effect, or another doubt; inactive = no such curve, though single readings can be large; an effect the other way counts as inactive or inconclusive. Unless noted, % is set by controls: 0 for no effect and ±100 for the full control effect; potency is the fitted concentration of half-maximal effect.
SMILES,Sfp PPTase inh,PLK1 PBD inh,RORg inh,VP16 counter,ALDH1A1 block
CN(C)CCCN1c2ccccc2Sc2ccc3ccccc3c21,/,-1%,/,/,-2%[13.5 µM]
CC1CN(c2ccc([N+](=O)[O-])c(NCCOc3ccccc3)c2)CC(C)N1 (stereo not drawn),-5%,-8%,-12%,0%,/
COc1ccc2cc1Oc1cc3c(cc1OC)CC[N+](C)(C)C3Cc1ccc(cc1)Oc1c(OC)c(OC)cc3c1C(C2)[N+](C)(C)CC3 (stereo not drawn),-5%,/,4%,-5%,/
C/C(=N\Nc1cccc2cccnc12)c1ccc[nH]1,-14%,1%,3.5µM*,3%,?
CSc1oc(-c2ccco2)nc1S(=O)(=O)c1ccccc1,-7%,-25%,5%,2%,?
CC(C)n1c2ccccc2c2nnc(SCC(=O)Nc3ccccc3C(=O)O)nc21,9%,27µM*,1%,-16%,?
Cc1cc(NC(=O)/C=C/C(=O)N(CC(=O)NC2CCCC2)c2cccc3ccccc23)no1,5%,-1%,-3%,1%[10 µM],2µM*
COC(=O)Cc1ccc(NC(=S)Nc2ccccn2)cc1,-10%,-2%,5µM*,?,-7%
NC(=O)[C@@H]1CCCN1C(=O)[C@H](Cc1cnc[nH]1)NC(=O)[C@@H]1CCC(=O)N1,12%,/,-7%[10 µM],-8%,/
C#CCNC(=O)C[C@@H]1C[C@@]2(C(=O)OC)CC(C)(C)CC=C2N(Cc2ccccc2)C1=O,/,-3%,/,/,/
Cc1ccccc1C(C(=O)NC1CCCC1)N(C(=O)CNC(=O)c1ccco1)c1cccnc1 (stereo not drawn),21%,/,-2%,-4%,13%
CC(=O)Nc1ccccc1-c1nc2ccc(C(=O)N3CCN(c4cccc(C)c4)C(C)C3)cc2[nH]c1=O (stereo not drawn),-4%,1%,3%,11%,-2%
COc1ccc(-c2n[nH]c(C)c2-c2ccc(Cl)cc2)c(O)c1,-19%,2%,4µM*,7.1µM*,-7%
N#Cc1cccc(NC(=O)c2cc(C3CCCCN3S(=O)(=O)c3ccccc3)on2)c1 (stereo not drawn),/,0%,/,/,/
Cc1n[nH]c(=O)c2c(NC(=O)CSc3nncs3)oc(C)c12,/,-6%,/,/,/
CC(C)(C)N1NC2(CCCCC2)NC1=S,22µM*,?,20%,-2%,?
O=C(/C=C\c1ccccc1OC(=O)c1ccccc1F)c1cc2ccccc2o1,?,-16%,?,0.32µM*,30%
COc1cccc(C2C=C(Nc3ccccc3)C(=O)N2c2ccccc2)c1 (stereo not drawn),63µM*,-10%,?,-10%,?
CC1(C(=O)NS(=O)(=O)c2ccc(Cl)cc2)CCN1C(=O)c1ccco1 (stereo not drawn),/,-7%,/,/,/
Nc1nc(-c2ccccc2)c(N=Nc2cccnc2)s1,1%,-24%,?,-7%,20µM*
COC(=O)/C(=N\Nc1ccc(Cl)cc1)Sc1nnc(-c2ccc(OC)cc2)n1C,-9%,-11%,5.6µM*,?,-16%
Cc1ccc(S(=O)(=O)N2CC3(O)CN(C(=O)OC(C)C)N(C(=O)OC(C)C)CC3(OC(=O)NC3CCCC3)C2)cc1 (stereo not drawn),/,-3%,/,/,/
O=c1[nH]nc(N/N=C/c2ccc(Cl)cc2Cl)c(=O)[nH]1,56µM*,24µM*,18%,-4%,/
COc1cc(/C=C2\C(=O)NN(c3ccccc3)C2=O)ccc1OCC(N)=O,19%,/,28%,16%,?
Cc1cc(Br)ccc1N=C1NC(=O)CS1,40µM*,27µM*,2%,1%,/
SMILES,Sfp PPTase inh,PLK1 PBD inh,RORg inh,VP16 counter,ALDH1A1 block
CCOc1ccc(S(=O)(=O)NCCC(=O)NCc2ccco2)cc1,7%,0%,6%,12%,2%
CCC1Sc2ccc(S(=O)(=O)CCC(=O)Nc3ccc(C(=O)OC)cc3)cc2NC1=O (stereo not drawn),15%,15µM*,-26%,?,/
COc1ccc(S(=O)(=O)N2c3ccccc3OCC2C(C)(C)C)cc1 (stereo not drawn),6%,-16%,-10%,16µM*,-1%
CCCCOC(=O)C1=C(C)Nc2nnnn2C1c1ccc(OC)c(OC)c1OC (stereo not drawn),19%,-7%,-9%,2%,8%
O=C(Nc1ccc(F)cc1)C(c1cc2ccccc2o1)N1CCN(CC(=O)N2CCCC2)CC1 (stereo not drawn),/,3%,/,/,/
C=CCOC(=O)c1[nH]c2c(c1C)C(=O)CC(c1ccco1)C2 (stereo not drawn),?,?,?,-10%,?
O=C(COc1ccc(Cl)cc1)Nc1nc(-c2ccncc2)cs1,22µM*,9.5µM*,?,0%,/
CC(=O)Oc1c(Br)cc(N(C(C)=O)S(=O)(=O)c2ccccc2)c2ccccc12,35µM*,27µM*,4%[1.91 µM],?,/
CNc1nc(C(=O)O)nc(N2CCOCC2)n1,56µM*,0%,8%,1%,?
CNC(=S)N/N=C(\C)c1ccc(Cl)c(Cl)c1,?,-6%,2.8µM*,7.1µM*,1%
C=C(Br)Cn1c(CC(C)C)nc2ccccc21,9%,2%,35µM*,-6%,6%
C[C@H](CO)N1C[C@H](C)[C@H](CN(C)S(C)(=O)=O)OCc2cnnn2CCCC1=O,/,3%,/,/,/
S=C(NCCc1ccccc1)Nc1ccccn1,-9%,-13%,1.1µM*,3.2µM*,3.2µM*
CC1C(=O)CCC2[C@]1(C)CCC1[C@]2(C)CC[C@@]2(C)C3CC(C)(C)CC[C@]3(C)CC[C@@]12C (stereo partly drawn),7%,/,-5%,0%,3%
Cc1ncc(CO)c(/C=N/NC(=S)Nc2cccc(Cl)c2)c1O,50µM*,21µM*,?,-13%,?
O=C1O[C@@H](c2ccccc2)C[C@@H](O)[C@H](O)CCCc2ccccc21,/,-3%,/,/,/
Cc1ccc(-c2cc(-c3ccccc3)c(C#N)c(Br)n2)cc1,-18%,5%,-12%,-2%,207%
Cc1ccc(-c2ccc(CCC(=O)O)n2CC(=O)O)cc1,71µM*,-15%,-23%,-43%,?
COc1cc(O)c2c(O)c3c(c4c2c1[C@@]1(C4)C(C)=CCCC1(C)C)[C@H](O)[C@@]1(O)CC(=O)C(C(N)=O)=C(O)[C@]1(O)C3=O,/,/,/,/,9%[13.5 µM]
CC1CCN(c2ccc3nnc(CCC(=O)Nc4cccc(F)c4)n3n2)CC1,-2%,27µM*,4%,-6%,/
CCOc1cc(C)c(C(C)C)cc1S(=O)(=O)N1CCN(C)CC1,-14%,1%,-9%,0%,5µM*
O=C(CNC(=O)c1ccccc1)Oc1cccc(Cl)c1,/,7.5µM*,/,/,/
CCc1oc(C(=O)O)cc1COC,8%,-20%,-11%,-4%,-8%
CCCCCn1c(=O)c(-c2nc3ccccc3[nH]2)c(O)c2ccccc21,30%,-5%,1.6µM*,7.9µM*,?
